Consider 110 compounds from PubChem BioAssay AID488890 (Southern Research Specialized Biocontainment Screening …, 2010).

The whole screen tested about 320,000 compounds, of which about 1,300 (0.41%) were called active. Not shown: some 3% with an inconclusive outcome. How the calls were made is not given here. Not all results are given here. Entries with a potency or affinity are not part of this list.

The assay can be described thus: growth inhibition of non-replicating M. tuberculosis (AID 488890).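 Further: plate controls were DMSO cells for no effect and high antibiotic wells for full effect.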 The settings on record: Mycobacterium tuberculosis non-replicating, at 25 µM, stronger effect = higher value.
Take `CC1(C)Oc2ccc(C(=O)NN)cc2NC1=O`: the inhibition is 9.35%. As for `CC1=C/C(=C\c2ccc3c(c2)OCO3)C(=O)S1`, the inhibition came to 31.9%. `COc1ccc(/C=C2\N=C(SC)SC2=O)cc1OC`: the inhibition is 76.1%. Regarding `CCOc1ccc(N=CC2=C(O)CC(C)(C)CC2=O)cc1`, the inhibition was found to be 31.2%.

For the compound `CC1(C)CC(=O)C(C=Nc2ccc(N)cc2)=C(O)C1`, the inhibition was determined as 23.2%. As to `CCOc1cc(C2NCc3ccccc3-n3cccc32)ccc1OC` (stereo not given), the inhibition turned out to be 1.16%.

Take `O=C1CN(C(=O)COC(=O)CCC(=O)c2ccc(Cl)cc2)c2ccccc2N1`: the inhibition is 16.1%. As for `COc1ccc(CNCc2ccc3ccccc3c2)c(OC)c1`, the inhibition was 23.2%.

`COc1cccc(CNCc2ccc(OC)cc2OC)c1`: the inhibition came out at 16.2%.

Regarding `COc1ccc(C)cc1NC(=O)c1sc2ncn(CC(=O)N3CCCCC3)c(=O)c2c1C`, the inhibition is -1.26%. For the compound `Cc1nc2ccc(NC(=O)c3ccc(C)c(S(=O)(=O)N4CCOCC4)c3)cc2s1`, the inhibition is 29.1%. For `CC1C(C)C(O)(c2ccccc2)CCN1C` (stereo not given), the inhibition was -18.2%.

For `OC(c1ccccc1)C1CN(Cc2ccccc2)CCC1(O)c1ccccc1` (stereo not given), the inhibition was found to be 16.7%. Regarding `OC1(c2ccccc2)CCN(Cc2ccccc2)CC1`, the inhibition was -5.95%. Turning to `CCN1CCC(O)(c2ccccc2)C(C(=O)c2ccccc2)C1` (stereo not given), the inhibition was 3.22%. As for `O=C(NCc1ccco1)[C@@H]1CSC2c3ccccc3C(=O)N21` (stereo not given in full), the inhibition is -2.9%. The result for `CCCN(CC(=O)Nc1ccccc1OC)C(=O)c1ccc(=O)[nH]c1` reads -2.3%; that for `CN1CCN(c2ccc(NC(=O)c3ccc(Br)o3)cc2)CC1`, -1.79%; that for `S=C(c1ccc(-c2ccc(Br)cc2)o1)N1CCOCC1`, 74%. As to `NC(=O)C1CCN(C(=S)c2ccc(-c3ccc(Br)cc3)o2)CC1`, the inhibition came out at 76.2%. The result for `CN1CCN(c2ccc(NC(=O)c3ccc(-c4ccccc4F)o3)cc2)CC1` reads 79.5%; that for `CS(=O)(=O)N1CCN(c2ccc(NC(=O)c3ccc(-c4ccc(Cl)cc4)o3)cc2)CC1`, -19.8%; that for `CN1CCN(c2ccccc2NC(=O)c2ccc(-c3ccc(Br)cc3)o2)CC1`, 7.26%. Turning to `COC(=O)c1ccccc1NC(=O)CSc1ccc(C)cc1`, the inhibition turned out to be 66.9%.

Regarding `Cc1onc(-c2c(Cl)cccc2Cl)c1C(=O)NC(=S)Nc1sc2c(c1C(N)=O)CCC(C)C2` (stereo not given), the inhibition was 1.7%. The result for `Cc1ccccc1C(=O)NC(=S)NC1CCSC1=O` (stereo not given) reads 6.25%; that for `COc1ccc(NS(=O)(=O)c2ccc(NC(=S)NC(=O)c3ccc(Br)cc3)cc2)nn1`, 52.8%. For `CSCCC(NC(N)=O)C(=O)Nc1ccc(C)cc1` (stereo not given), the inhibition is -6.3%. `Cc1ccc2cc3c(nc2c1)N(c1ccccc1)CC3`: the inhibition is -3.46%.

With `COc1ccc2cc3c(nc2c1)OCC3`, the inhibition worked out at 52%. For the compound `CCOC(=O)NC(=O)/C(N=Nc1cccc(C(F)(F)F)c1)=C(\C)O`, the inhibition worked out at 22.5%. For the compound `COc1ccc(NC(=O)COC(=O)CN2C(=O)C3CC=CCC3C2=O)c([N+](=O)[O-])c1` (stereo not given), the inhibition came to 3.95%. In the case of `O=C(O)c1ccc(-[n+]2c(-c3ccccc3)cc(-c3ccccc3)cc2-c2ccccc2)cc1`, the inhibition is -4.01%.

In the case of `CS(=O)(=O)N(CC(=O)N1CCOCC1)c1cc(C(F)(F)F)ccc1Cl`, the inhibition is -10.6%. In the case of `COc1ccc(C(=O)OCC(=O)c2ccc(Cl)s2)c(OC)c1OC`, the inhibition came out at 52.4%. Regarding `COc1ccc(C(=O)OCC(=O)c2ccc(Br)s2)c(OC)c1`, the inhibition came to 66.5%.

For the compound `O=C(NCCSc1ccccc1)c1ccc(CN2CCOCC2)cc1`, the inhibition turned out to be 11.6%. The same measure for `Cn1c(N2CCN(C(c3ccccc3)c3ccccc3)CC2)nc2c1c(=O)[nH]c(=O)n2C`: -1.75%; for `Nc1ccc2c(c1)C(=O)c1ccccc1-2`: 79.4%; for `Nc1ccc2c(c1)C(=O)c1ccccc1C2=O`: -1.17%. As to `O=C(CSc1nnc(C2COc3ccccc3O2)o1)Nc1ccc(F)cc1Cl` (stereo not given), the inhibition is 27.9%. The same measure for `Cc1cc(NC(=O)CSc2nnc(C3COc4ccccc4O3)o2)no1` (stereo not given): 1.04%; for `CC(/C=C/c1ccccc1)=N\NC(=O)CCc1ccccc1`: -7.22%. Take `C/C(=N\NC(=O)c1ccccc1O)C1CC1`: the inhibition is -6.46%. Take `CCOc1ccc(/C(C)=N\NC(=O)Cc2ccccc2)cc1`: the inhibition came to 3%. Regarding `C/C(=N\NC(N)=O)c1cccc(Cl)c1`, the inhibition was -5.88%. As to `CCOc1ccc(OCc2ccc(C(=O)N/N=C(\C)c3ccccn3)cc2)cc1`, the inhibition amounted to 94.8%. Take `CSC(=NNC(=O)c1ccccc1O)SC`: the inhibition worked out at 14.8%. With `C/C(CCc1ccccc1)=N\NC(=O)CCc1ccccc1`, the inhibition turned out to be 2.92%. The same measure for `CCC/C(=N/NC(=O)c1cccc(Cl)c1)c1ccccc1`: 76.9%; for `O=C(NCc1nnc(SCC(=O)N2CCC(Cc3ccccc3)CC2)o1)c1ccccc1F`: 47.1%. Consider `CCCCn1c(N)c(N(C)C(=O)c2cc3c(s2)CCCCC3)c(=O)[nH]c1=O`, for which the inhibition was 19.5%. Regarding `Cc1ccc(N(CC(=O)NCc2ccco2)C(=O)CCC(=O)Nc2nccs2)cc1C`, the inhibition is -4.11%. As for `CCc1ccc(NC(=O)CSc2nc(O)cc(=O)n2C2CCCC2)cc1`, the inhibition was 37.7%. On to `COc1ccc(Cl)cc1NC(=O)CN(C)C(=O)c1cc(=O)c2ccccc2o1`, for which the inhibition was -2.49%. The same measure for `CCOC(=O)c1sc(NC(=O)CSc2ccccn2)c(C#N)c1C`: 5.94%; for `CC(=O)N(Cc1ccccc1)Cc1cn(CCC#N)nc1-c1cccc([N+](=O)[O-])c1`: -6.03%; for `C/C(CC(=O)N1CCCC1)=N\NC(=O)c1cc2ccccc2cc1O`: 7.43%. Consider `CC(/C=C/c1ccco1)=N/NC(=O)c1ccccc1Cl`, for which the inhibition came to 48.9%. Turning to `CC(/C=C/c1ccco1)=N\NC(=O)c1cccnc1`, the inhibition turned out to be 12.9%.

As to `CC(=O)N1CCC(=NNC(=O)c2cc3ccccc3cc2O)CC1`, the inhibition was found to be 4.69%. Consider `C/C(=N\NC(=O)c1c[nH]c2ccccc12)c1ccc(C)o1`, for which the inhibition came to 33.3%.

`C/C(=N\NC(=O)c1cc2ccccc2cc1O)c1ccc2c(c1)OCO2`: the inhibition was determined as 14.4%. As for `CCCCC(NC(=O)c1ccc(Cl)cc1)C(=O)O` (stereo not given), the inhibition is -0.66%. With `O=C(C[n+]1cccc(CNC(=O)c2ccc(OC(F)F)cc2)c1)Nc1ccccc1Cl`, the inhibition was 7.02%. Turning to `O=C(c1ccc([N+](=O)[O-])cc1)N1CCN(Cc2ccccc2[N+](=O)[O-])CC1`, the inhibition was found to be 12.7%. Consider `COc1ccc(C2C(C(=O)NCCN3CCOCC3)c3ccccc3C(=O)N2C2CCCCC2)cc1` (stereo not given), for which the inhibition was determined as 28.1%. As for `O=C(/C=C/NCc1cccnc1)c1ccc(Br)cc1`, the inhibition came out at 77.9%.

As to `COc1cc(NC(=O)CSc2nc(=O)n(CCN3CCOCC3)c3c2CCC3)cc(OC)c1`, the inhibition was 1.82%. Turning to `O=C(C1CCCN1S(=O)(=O)c1cccc2nsnc12)N1CCN(c2ccc(F)cc2)CC1` (stereo not given), the inhibition is -10%. The same measure for `COc1ccc(N(CC(=O)Nc2ccc(F)c(Cl)c2)S(=O)(=O)c2c(C)noc2C)cc1`: 19.1%; for `CCc1noc(C)c1C(=O)OC(C)C(=O)c1c(C)[nH]c2ccccc12` (stereo not given): 26.3%; for `Cc1cnc(C(=O)OC(C)C(=O)c2c(C)[nH]c3ccccc23)cn1` (stereo not given): 12.1%. As for `CCN(CC)C(=O)CSc1nnc(-c2ccco2)o1`, the inhibition amounted to 18.1%.

For `CCCOc1ccc(C(=O)CCNc2cccc(Cl)c2)cc1`, the inhibition stood at 74.8%.

As to `Cc1cccc(OCCn2cccc2/C=C2/C(=O)NC(=O)N(Cc3ccco3)C2=O)c1`, the inhibition stood at 49.4%. Turning to `O=C1NC(=O)N(Cc2ccco2)C(=O)/C1=C/c1cccn1CCOc1ccccc1Cl`, the inhibition was determined as 62.6%.

As for `O=C(NCCCOc1cccc(CN2CCCCC2)c1)c1ccc(Cl)c(Cl)c1`, the inhibition is 56.6%. On to `COc1cccc(Nc2nc(C)cc(C)c2C(N)=O)c1`, for which the inhibition is -12.4%. As for `COc1ccc2cc(CN(Cc3cccs3)Cc3nnnn3Cc3ccccc3)c(=O)[nH]c2c1`, the inhibition worked out at 27.5%.

On to `Cc1[nH]n(-c2ccccc2)c(=O)c1C(=O)c1cccc(F)c1`, for which the inhibition is 69%. Consider `Cc1[nH]n(-c2ccccc2)c(=O)c1C(=O)c1ccc([N+](=O)[O-])cc1`, for which the inhibition stood at 16.4%. For `Cc1cccc[n+]1CC(=O)/C=C1\N(C)c2ccccc2C1(C)C`, the inhibition is -1.75%.

`COc1ccc(CN2CCC(n3nccc3NC(=O)C3CC3)CC2)c(OC)c1OC`: the inhibition was -1.17%. Turning to `O=S(=O)(NCCN1CCOCC1)c1cc(Cl)ccc1Cl`, the inhibition turned out to be 10.9%. In the case of `Cc1ccsc1/C=N\NC(=O)c1cc(C(C)(C)C)[nH]n1`, the inhibition worked out at 12.6%.

For `Cc1cc(C(=O)N/N=C/c2cccc([N+](=O)[O-])c2O)n[nH]1`, the inhibition was found to be 14.7%. The result for `CC(C)(C)c1cc(C(=O)N/N=C/c2ccc(-c3ccccc3[N+](=O)[O-])o2)n[nH]1` reads 26.9%. For the compound `Cc1cc(C(=O)N/N=C/c2ccc(C)s2)n[nH]1`, the inhibition turned out to be 4.06%. Turning to `Cc1c(C(=O)OCC[N+]2(C)CCCCC2)oc2ccccc12`, the inhibition is -0.02%. On to `O=C(NCC(c1cccs1)N1CCOCC1)c1ccc([N+](=O)[O-])cc1` (stereo not given), for which the inhibition was -4.42%.

As to `O=C(NCC(c1cccs1)N1CCOCC1)c1cccc([N+](=O)[O-])c1` (stereo not given), the inhibition worked out at 3.78%. Consider `CCOCCCN(C(=O)c1snc(C(N)=O)c1N)C(C(=O)NC1CCCC1)c1ccc(O)cc1` (stereo not given), for which the inhibition is 12.3%. On to `CCCN(Cc1nnc(-c2ccccc2Cl)o1)C(=O)c1oc2ccccc2c1C`, for which the inhibition was -13.1%.

Turning to `O=C(C1=COCCO1)N(Cc1nnc(-c2ccccc2Cl)o1)C1CC1`, the inhibition came to 2.01%. In the case of `CCCN(Cc1nnc(-c2ccccc2Cl)o1)C(=O)c1cc2ccccc2o1`, the inhibition came to 30.8%.

Turning to `O=C(c1ccc(Cl)s1)N(Cc1nnc(-c2ccccc2Cl)o1)C1CC1`, the inhibition came to 31.8%. On to `COc1ccc(S(=O)(=O)N2CCOC23CCN(S(=O)(=O)c2cc(C)ccc2OC)CC3)cc1`, for which the inhibition is 5.02%. As to `CC(NC(=O)CC1Sc2ccccc2NC1=O)c1ccccc1` (stereo not given), the inhibition worked out at 0.31%. The result for `CCN(CC)C(=O)C(=O)N/N=C/c1ccc(C(=O)OC)cc1` reads -0.1%.

Regarding `CCOc1cc2c(cc1OCC)C(c1ccc(C(=O)O)cc1)NCC2` (stereo not given), the inhibition was -6.9%. `N/C(=N/OC(=O)c1cccc([N+](=O)[O-])c1)c1cccc([N+](=O)[O-])c1`: the inhibition is 18.3%. Take `Cc1cccc(C(=O)O/N=C(\N)c2cccc([N+](=O)[O-])c2)c1`: the inhibition came out at 75%. Turning to `COc1ccc(C(CNC(=O)c2cccc(NC(=O)c3cccs3)c2)N2CCCC2)cc1` (stereo not given), the inhibition amounted to 27.7%. The result for `CCn1nc(-c2ccccc2)nc2c(=O)n(C)c(=O)nc1-2` reads -28.8%.

`Cn1nc(-c2ccccn2)nc2c(=O)n(C)c(=O)nc1-2`: the inhibition turned out to be 74.7%.

In the case of `CC1(C)CN(c2ccc(Br)cc2Br)C1=O`, the inhibition is 8.63%. On to `CCOC(=O)N1CCN(S(=O)(=O)c2ccc(C(=O)N(CCCN(C)C)c3nc4cc(OC)ccc4s3)cc2)CC1`, for which the inhibition was found to be 8.58%.

Consider `Oc1ccc(CNc2ccccc2F)c2cccnc12`, for which the inhibition stood at 38.5%. The same measure for `OCc1ccc(O)c2ncccc12`: 26%.
